# According to PubChem BioAssay (Tox21):
# Inconclusive results are not listed. Where a call stands in place of a potency, no number is given. Unmarked numbers belong to inactive results. Active and inactive are the calls of the source. Unless noted, calls come from the whole dose curve; as a rule, active = well fitted curve in the direction sought with a large enough effect in the repeat runs; inconclusive = weak or mixed curves; inactive = no such curve, though single readings can be large; an effect the other way counts as inactive or inconclusive.
# Columns and labels:
# [1] = qHTS assay to identify small molecule antagonists of the retinoid acid receptor (RAR) signaling pathway - cell viability counter screen (AID 1159551); note: nearly all actives have a fitted effect of over 35% in size; note: potency is the fitted concentration of half-maximal effect
# Method in brief: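 Luminescent ATP quantitation (CellTiter-Glo) gave cell viability in C3RL4 cells exposed to test chemicals for 6 h at 37 C alongside 1 uM final retinol.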
# [2] = qHTS assay to identify small molecule antagonists of the retinoic acid receptor (RAR) signaling pathway (AID 1159552; note: nearly all actives have a fitted effect of over 50% in size; note: potency is the fitted concentration of half-maximal effect)
# Method in brief: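 Quantitative HTS in C3RL4 RARE-luciferase reporter cells. Compounds were added with 1 uM (final) retinol; luminescence was read after 6 hr.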
# [3] = qHTS assay to identify small molecule agonists of the retinoic acid receptor (RAR) signaling pathway (AID 1159553)
# Method in brief: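 Luminescence from a RARE-driven luciferase reporter in C3RL4 cells served as the read-out, measured after 30 min with detection reagent at room temperature. Compounds in DMSO were applied for 6 hr at 37 C following overnight seeding.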
# [4] = qHTS assay to identify small molecule antagonists of the estrogen related receptor (ERR) signaling pathway from Tox21 library - cell viability counter screen (AID 1224834); note: nearly all actives have a fitted effect of over 30% in size; note: potency is the fitted concentration of half-maximal effect
# Method in brief: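 Fluorescence from CellTiter-Fluor gives the viability read-out, taken 30 min after reagent addition. Before that, ERR cells seeded 6 h earlier were incubated with compounds for 17.5 h at 37 C.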
# [5] = qHTS assay to identify small molecule antagonists of the estrogen related receptor (ERR) signaling pathway - cell viability counter screen (AID 1224818);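 note: series mostly up to about 46 µM; viability measured after 17.5 h of compound exposure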
# Method in brief: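 Multiplexed counter screen to separate cytotoxic compounds from true ERR modulators. ERR cells received DMSO-dissolved compounds after a 6 h pre-incubation, were exposed 17.5 h at 37 C, then assayed with CellTiter-Fluor fluorescence.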
# [6] = qHTS assay to identify small molecule antagonists of the estrogen related receptor signaling pathway with the pleiotropic PPARgamma coactivator (PGC) cell viability counter screen (AID 1224822; note: series mostly up to about 46 µM)
# Method in brief: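 Cells: PGC/ERR, 2,000/well, 1536-well format. Pre-incubation 6 h, 37 C/5% CO2. Compound exposure 17.5 h, 37 C. Detection: CellTiter-Fluor, 30 min, fluorescence.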
# [7] = qHTS assay to identify small molecule antagonists of the estrogen related receptor (ERR) signaling pathway (AID 1224819;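 note: luminescence from an ERR-driven luciferase reporter measured with One-Glo reagent; series mostly up to about 46 µM; nearly all actives have a fitted effect of over 50% in size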)
# Method in brief: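 Seed ERR cells 2,000/well; rest 6 h at 37 C/5% CO2; pin compounds in DMSO; incubate 18 h at 37 C; add One-Glo; wait 30 min at room temperature; measure luminescence.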
# [8] = qHTS assay to identify small molecule agonists of the estrogen related receptor (ERR) signaling pathway (AID 1224820)
# Method in brief: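 ERR reporter cells (NTP line) plated 2,000/well, incubated 6 h at 37 C/5% CO2, then pinned with compounds in DMSO and held 18 h at 37 C. One-Glo added; luminescence read after 30 min at room temperature.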
# [9] = qHTS assay to identify small molecule agonists of the estrogen related receptor signaling pathway with the pleiotropic PPARgamma coactivator (PGC) (AID 1224823)
# Method in brief: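 PGC/ERR reporter cells were seeded, rested 6 h at 37 C/5% CO2, then exposed to compounds in DMSO by pin transfer for 18 h at 37 C. Luciferase activity was read as luminescence after One-Glo reagent and 30 min at room temperature.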
# [10] = tested on: estrogen-related receptor alpha (ERRalpha) with PGC-1alpha coactivator, human; assay: qHTS assay to identify small molecule antagonists of the estrogen related receptor signaling pathway with the pleiotropic PPARgamma coactivator (PGC) (AID 1224821; calls by dose curve;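 note: series mostly up to about 46 µM; lower luminescence signal means antagonism of PGC/ERR signalling; nearly all actives have a fitted effect of over 50% in size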)
# Method in brief: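 Cells engineered for PGC/ERR signalling (line from NTP) were plated 6 h at 37 C/5% CO2, then exposed to DMSO-dissolved compound for 18 h at 37 C. Luciferase activity was read by One-Glo luminescence after 30 min at room temperature.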
smiles,measurement,setting,value
C=C1[C@H]2CC[C@@H]3[C@H]2C(C)(C)CCC[C@]13C,Potency,[1],inactive
same,Potency,[2],inactive
same,Potency,[3],inactive
same,Potency,[4],inactive
O=[N+]([O-])c1ccc2[nH]ncc2c1,Potency,[1],inactive
same,Potency,[2],inactive
same,Potency,[4],inactive
CCCCc1ncc(/C=C(\Cc2cccs2)C(=O)O)n1Cc1ccc(C(=O)O)cc1,Potency,[1],inactive
same,Potency,[2],inactive
same,outcome,[5],inactive
same,outcome,[6],inactive
same,Potency,[4],inactive
O=S(c1cc(Cl)cc(Cl)c1O)c1cc(Cl)cc(Cl)c1O,Potency,[1],inactive
same,Potency,[2],inactive
same,Potency,[3],inactive
same,Potency,[4],inactive
c1ccc(-c2ccccn2)nc1,Potency,[1],inactive
same,Potency,[2],inactive
same,outcome,[5],inactive
same,Potency,[7],inactive
same,outcome,[8],inactive
same,outcome,[6],inactive
same,outcome,[9],inactive
same,Potency,[4],inactive
CCCCCCc1ccc(-c2ccc(C#N)cc2)cc1,Potency,[1],inactive
same,Potency,[2],inactive
same,Potency,[3],inactive
same,Potency,[4],inactive
NCC(=O)O,"activity change, negative = cytotoxicity",[1],-0.228% [at 19 µM]
same,"activity, negative = inhibition",[2],0.472% [at 19 µM]
same,"viability change, negative = cytotoxic",[4],2.45% [at 19 µM]
c1ccc(CNCCNCc2ccccc2)cc1,Potency,[1],inactive
same,Potency,[2],inactive
same,Potency,[4],inactive
Nc1ccc(S(=O)(=O)Nc2ccccc2)cc1,Potency,[1],inactive
same,Potency,[2],inactive
same,Potency,[4],inactive
O=C1OC(=O)C2C3C=CC(C3)C12 (configuration not stated),Potency,[1],inactive
same,Potency,[2],inactive
same,Potency,[4],inactive
ClCCOCCOCCCl,Potency,[1],inactive
same,Potency,[2],inactive
same,Potency,[3],inactive
same,Potency,[4],inactive
CCN(CC)c1ccc(C(=C2C=CC(=[N+](CC)CC)C=C2)c2cc(S(=O)(=O)O)ccc2S(=O)(=O)[O-])cc1,Potency,[1],15 µM (active)
same,Potency,[2],11.9 µM (active)
same,Potency,[4],29.8 µM (active)
C[C@@H]1C[C@H]2O[C@@]3(O[C@@H]2C(C)(C)O)[C@H](O)[C@@]2(C)[C@@H]4CC[C@H]5C(C)(C)[C@@H](O[C@@H]6OC[C@@H](O)[C@H](O)[C@H]6O)CC[C@@]56C[C@@]46CC[C@]2(C)[C@@H]13,Potency,[1],inactive
same,Potency,[2],inactive
same,Potency,[4],inactive
Cc1ccc(C(C)OC(=O)C2(C)CCC(C(=O)O)C2(C)C)cc1 (configuration not stated),Potency,[1],inactive
same,Potency,[2],inactive
same,Potency,[4],inactive
CCC(C)O (configuration not stated),Potency,[1],inactive
same,Potency,[2],inactive
same,Potency,[4],inactive
C=C(C)C(=O)OCCO,Potency,[1],inactive
same,Potency,[2],inactive
same,Potency,[4],inactive
Cc1[nH]c(C)c(Cl)c(=O)c1Cl,"activity change, negative = cytotoxicity",[1],-2.2% [at 19 µM]
same,"activity, negative = inhibition",[2],3.44% [at 19 µM]
same,"viability change, negative = cytotoxic",[4],0.386% [at 19 µM]
O=C(OCCCCCCOC(=O)c1ccccc1)c1ccccc1,Potency,[1],inactive
same,Potency,[2],inactive
same,Potency,[4],inactive
CCCCCCCCCCCC(=O)OC[C@@H](O)[C@H]1OC[C@H](OCCO)[C@H]1OCCO,Potency,[1],inactive
same,Potency,[2],inactive
same,Potency,[3],inactive
same,Potency,[4],inactive
COc1cc(Cl)c(OC)cc1N,Potency,[1],inactive
same,Potency,[2],inactive
same,Potency,[4],inactive
Cc1ccccc1S(=O)(=O)O,Potency,[1],inactive
same,Potency,[2],inactive
same,Potency,[3],inactive
same,Potency,[4],inactive
Cc1nn(C)c(Oc2ccccc2)c1/C=N/OCc1ccc(C(=O)OC(C)(C)C)cc1,Potency,[1],inactive
same,Potency,[2],inactive
same,Potency,[3],inactive
same,Potency,[4],inactive
CCOc1ccc(O)cc1,Potency,[1],inactive
same,Potency,[2],inactive
same,Potency,[4],inactive
OC(CN1CCC(Cc2ccc(F)cc2)CC1)c1ccc(Cl)cc1 (configuration not stated),Potency,[1],inactive
same,Potency,[2],inactive
same,outcome,[5],inactive
same,outcome,[6],inactive
same,Potency,[4],inactive
COc1ccc(-c2nc3ccc(C4=NNC(=O)CC4C)cc3[nH]2)cc1 (configuration not stated),Potency,[1],inactive
same,Potency,[2],inactive
same,Potency,[4],13.3 µM (active)
CN(C)CCCN1c2ccccc2Sc2ccccc21,Potency,[1],inactive
same,Potency,[3],inactive
same,outcome,[5],inactive
same,Potency,[7],inactive
same,outcome,[8],inactive
same,Potency,[10],inactive
same,outcome,[9],inactive
O=C(O)c1ccc(S(=O)(=O)O)cc1C(=O)O,Potency,[1],inactive
same,Potency,[2],inactive
same,Potency,[4],inactive
Cc1c(N)cccc1[N+](=O)[O-],Potency,[1],inactive
same,Potency,[3],inactive
O=C(Cl)c1cc(C(=O)Cl)cc(C(=O)Cl)c1,Potency,[1],inactive
same,Potency,[2],inactive
same,Potency,[4],inactive
O=C(O)C1(C(=O)O)CCC1.[NH2-].[NH2-].[Pt+2],Potency,[1],inactive
same,Potency,[3],inactive
same,Potency,[4],inactive
Cc1cccc(Nc2ccccc2)c1,Potency,[1],inactive
same,Potency,[2],inactive
same,Potency,[4],inactive
Cc1ccc(N=Nc2c(O)c(C(=O)O)cc3ccccc23)c(S(=O)(=O)O)c1,Potency,[1],inactive
same,Potency,[2],inactive
same,Potency,[4],21 µM (active)
CC(=O)NO,Potency,[1],inactive
same,Potency,[3],inactive
same,Potency,[4],inactive
C#C[C@]1(O)CC[C@H]2[C@@H]3CCc4cc(OC5CCCC5)ccc4[C@H]3CC[C@@]21C,Potency,[1],inactive
same,Potency,[2],inactive
same,Potency,[4],inactive
CC(CC=O)c1ccccc1 (configuration not stated),Potency,[1],inactive
same,Potency,[2],inactive
same,Potency,[4],inactive
C/C=C(/C(=C/C)c1ccc(OC(C)=O)cc1)c1ccc(OC(C)=O)cc1,Potency,[1],inactive
same,Potency,[3],inactive
same,Potency,[4],inactive
Brc1c2ccccc2cc2ccccc12,Potency,[1],inactive
same,Potency,[3],inactive
same,Potency,[4],inactive
CCO[Si](CCCCl)(OCC)OCC,Potency,[1],inactive
same,Potency,[2],inactive
same,Potency,[4],inactive
CCOCC(O)COc1ccc(NC(=O)CC[S+](C)C)cc1 (configuration not stated),Potency,[1],inactive
same,Potency,[2],inactive
same,Potency,[4],inactive
Brc1c2ccccc2c(Br)c2ccccc12,"activity change, negative = cytotoxicity",[1],11.4% [at 8.39 µM]
same,activation,[3],-1.37% [at 8.36 µM]
same,"viability change, negative = cytotoxic",[4],-0.56% [at 8.39 µM]
CC(C)(O)c1ccc(CNC(=O)c2cccnc2Oc2ccc(F)cc2)cc1,Potency,[1],inactive
same,Potency,[2],inactive
same,Potency,[4],inactive
